Measured values taken from ChEMBL document CHEMBL1961873, “Compounds: GSK PKIS; Assays: Nanosyn kinase panel” (2012).

Assays:
[1] = target: T1, Inhibitor of nuclear factor kappa-B kinase subunit epsilon (Homo sapiens) (UniProt Q14164); details: at 1 µM;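 further: reported values are averaged percent inhibition figures against human IKKε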
T1 sequence (whole entry): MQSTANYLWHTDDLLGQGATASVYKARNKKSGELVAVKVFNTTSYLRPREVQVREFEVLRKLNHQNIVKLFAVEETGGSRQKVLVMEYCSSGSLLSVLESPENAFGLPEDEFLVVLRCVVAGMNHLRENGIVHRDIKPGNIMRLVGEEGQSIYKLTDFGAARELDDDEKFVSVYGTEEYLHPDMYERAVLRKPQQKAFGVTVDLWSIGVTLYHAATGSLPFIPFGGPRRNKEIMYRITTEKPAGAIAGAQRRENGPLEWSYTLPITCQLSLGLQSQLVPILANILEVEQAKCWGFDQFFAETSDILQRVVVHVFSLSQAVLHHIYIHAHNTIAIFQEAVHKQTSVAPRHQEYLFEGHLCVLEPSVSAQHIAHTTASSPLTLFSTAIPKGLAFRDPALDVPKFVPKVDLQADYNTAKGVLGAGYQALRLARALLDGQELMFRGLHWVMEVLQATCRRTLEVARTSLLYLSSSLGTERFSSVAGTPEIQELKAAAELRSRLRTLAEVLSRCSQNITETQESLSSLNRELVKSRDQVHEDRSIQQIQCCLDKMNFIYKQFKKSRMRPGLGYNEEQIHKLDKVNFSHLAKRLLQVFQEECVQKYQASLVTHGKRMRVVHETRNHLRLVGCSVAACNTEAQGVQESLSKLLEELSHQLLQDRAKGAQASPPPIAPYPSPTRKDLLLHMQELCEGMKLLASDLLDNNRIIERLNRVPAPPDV

[2] = target: T2, Serine/threonine-protein kinase Nek1 (Homo sapiens) (UniProt Q96PY6); details: at 0.1 µM
T2 sequence (whole entry): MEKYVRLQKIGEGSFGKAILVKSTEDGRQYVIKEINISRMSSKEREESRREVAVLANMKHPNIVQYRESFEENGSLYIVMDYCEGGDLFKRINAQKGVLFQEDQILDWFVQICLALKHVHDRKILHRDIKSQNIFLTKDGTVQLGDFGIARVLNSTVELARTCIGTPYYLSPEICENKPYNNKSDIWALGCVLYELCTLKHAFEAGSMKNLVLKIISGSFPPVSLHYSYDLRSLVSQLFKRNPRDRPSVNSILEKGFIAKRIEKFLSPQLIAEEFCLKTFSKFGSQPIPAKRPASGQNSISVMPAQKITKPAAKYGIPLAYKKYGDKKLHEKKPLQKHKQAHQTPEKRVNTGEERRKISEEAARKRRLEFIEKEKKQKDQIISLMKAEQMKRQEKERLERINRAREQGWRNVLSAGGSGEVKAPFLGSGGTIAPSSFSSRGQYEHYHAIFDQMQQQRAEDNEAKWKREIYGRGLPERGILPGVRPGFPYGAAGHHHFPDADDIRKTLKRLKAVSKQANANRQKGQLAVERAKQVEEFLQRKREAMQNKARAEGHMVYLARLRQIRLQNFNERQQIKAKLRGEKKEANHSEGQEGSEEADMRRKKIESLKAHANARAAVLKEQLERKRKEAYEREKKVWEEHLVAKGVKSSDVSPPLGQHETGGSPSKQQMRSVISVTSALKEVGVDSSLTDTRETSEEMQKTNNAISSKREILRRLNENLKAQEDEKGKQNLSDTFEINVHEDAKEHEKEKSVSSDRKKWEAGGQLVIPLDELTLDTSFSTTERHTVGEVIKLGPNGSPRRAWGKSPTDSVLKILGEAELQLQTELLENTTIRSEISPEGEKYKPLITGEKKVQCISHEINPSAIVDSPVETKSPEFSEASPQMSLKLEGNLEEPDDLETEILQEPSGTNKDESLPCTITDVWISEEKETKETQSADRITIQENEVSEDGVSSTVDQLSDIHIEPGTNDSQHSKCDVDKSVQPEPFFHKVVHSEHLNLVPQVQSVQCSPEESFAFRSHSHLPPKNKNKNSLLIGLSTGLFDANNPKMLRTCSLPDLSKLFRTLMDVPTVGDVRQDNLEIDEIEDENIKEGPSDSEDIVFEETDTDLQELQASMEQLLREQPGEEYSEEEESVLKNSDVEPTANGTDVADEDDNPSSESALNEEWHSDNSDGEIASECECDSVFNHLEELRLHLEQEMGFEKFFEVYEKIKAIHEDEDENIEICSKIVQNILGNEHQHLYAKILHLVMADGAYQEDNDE

[3] = target: T2, Serine/threonine-protein kinase Nek1 (Homo sapiens); details: at 1 µM
[4] = target: T3, Serine/threonine-protein kinase Nek2 (Homo sapiens) (UniProt P51955); details: at 0.1 µM
T3 sequence (whole entry): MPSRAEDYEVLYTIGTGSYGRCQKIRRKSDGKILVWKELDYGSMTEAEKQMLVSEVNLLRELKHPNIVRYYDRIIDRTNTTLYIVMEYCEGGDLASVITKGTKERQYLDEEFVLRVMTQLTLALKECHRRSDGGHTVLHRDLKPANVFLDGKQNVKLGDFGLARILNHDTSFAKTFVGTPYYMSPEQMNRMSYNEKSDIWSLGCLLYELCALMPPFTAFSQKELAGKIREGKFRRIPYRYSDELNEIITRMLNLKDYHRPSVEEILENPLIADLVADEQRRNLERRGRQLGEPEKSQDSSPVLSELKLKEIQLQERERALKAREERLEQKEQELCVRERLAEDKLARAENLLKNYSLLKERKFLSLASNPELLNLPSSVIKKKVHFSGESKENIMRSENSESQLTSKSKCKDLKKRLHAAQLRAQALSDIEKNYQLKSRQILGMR

[5] = target: T3, Serine/threonine-protein kinase Nek2 (Homo sapiens); details: at 1 µM
[6] = target: Serine/threonine-protein kinase Nek6 (Homo sapiens) (UniProt Q9HC98); details: at 0.1 µM
[7] = target: Serine/threonine-protein kinase Nek6 (Homo sapiens) (UniProt Q9HC98); details: at 1 µM
[8] = target: Serine/threonine-protein kinase Nek7 (Homo sapiens) (UniProt Q8TDX7); details: at 0.1 µM
[9] = target: Serine/threonine-protein kinase Nek7 (Homo sapiens) (UniProt Q8TDX7); details: at 1 µM
[10] = target: T4, Serine/threonine-protein kinase Nek9 (Homo sapiens) (UniProt Q8TD19); details: at 0.1 µM
T4 sequence (whole entry): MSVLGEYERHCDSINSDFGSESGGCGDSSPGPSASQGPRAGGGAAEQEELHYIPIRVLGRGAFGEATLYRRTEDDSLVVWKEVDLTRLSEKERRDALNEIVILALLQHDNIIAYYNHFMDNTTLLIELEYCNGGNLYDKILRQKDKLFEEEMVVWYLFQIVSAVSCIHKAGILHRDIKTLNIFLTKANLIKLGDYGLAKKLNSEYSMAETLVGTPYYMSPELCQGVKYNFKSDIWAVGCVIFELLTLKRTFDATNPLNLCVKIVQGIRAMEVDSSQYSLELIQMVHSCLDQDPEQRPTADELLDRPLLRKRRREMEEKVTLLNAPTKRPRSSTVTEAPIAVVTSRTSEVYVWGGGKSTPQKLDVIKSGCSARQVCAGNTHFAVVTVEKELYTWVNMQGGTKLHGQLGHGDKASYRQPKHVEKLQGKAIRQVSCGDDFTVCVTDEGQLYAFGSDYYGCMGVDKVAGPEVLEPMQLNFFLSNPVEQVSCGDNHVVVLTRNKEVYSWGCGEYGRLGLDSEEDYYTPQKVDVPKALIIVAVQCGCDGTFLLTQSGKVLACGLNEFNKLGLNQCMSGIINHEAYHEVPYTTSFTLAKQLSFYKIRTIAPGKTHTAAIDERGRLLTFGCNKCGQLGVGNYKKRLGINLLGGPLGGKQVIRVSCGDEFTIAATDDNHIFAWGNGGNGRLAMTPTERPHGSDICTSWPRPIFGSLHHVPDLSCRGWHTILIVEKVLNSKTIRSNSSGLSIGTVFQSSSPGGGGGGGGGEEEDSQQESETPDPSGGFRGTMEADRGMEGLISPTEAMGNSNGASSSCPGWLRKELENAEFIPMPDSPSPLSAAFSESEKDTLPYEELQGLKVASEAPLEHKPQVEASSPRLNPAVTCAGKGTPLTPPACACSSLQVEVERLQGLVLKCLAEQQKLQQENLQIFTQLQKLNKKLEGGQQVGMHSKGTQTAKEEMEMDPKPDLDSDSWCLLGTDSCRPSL

[11] = target: T4, Serine/threonine-protein kinase Nek9 (Homo sapiens); details: at 1 µM
[12] = target: Serine/threonine-protein kinase PLK1 (Homo sapiens) (UniProt P53350); details: at 0.1 µM
[13] = target: Serine/threonine-protein kinase PLK1 (Homo sapiens) (UniProt P53350); details: at 1 µM
[14] = target: T5, Dual specificity protein kinase TTK (Homo sapiens) (UniProt P33981); details: at 0.1 µM
T5 sequence (whole entry): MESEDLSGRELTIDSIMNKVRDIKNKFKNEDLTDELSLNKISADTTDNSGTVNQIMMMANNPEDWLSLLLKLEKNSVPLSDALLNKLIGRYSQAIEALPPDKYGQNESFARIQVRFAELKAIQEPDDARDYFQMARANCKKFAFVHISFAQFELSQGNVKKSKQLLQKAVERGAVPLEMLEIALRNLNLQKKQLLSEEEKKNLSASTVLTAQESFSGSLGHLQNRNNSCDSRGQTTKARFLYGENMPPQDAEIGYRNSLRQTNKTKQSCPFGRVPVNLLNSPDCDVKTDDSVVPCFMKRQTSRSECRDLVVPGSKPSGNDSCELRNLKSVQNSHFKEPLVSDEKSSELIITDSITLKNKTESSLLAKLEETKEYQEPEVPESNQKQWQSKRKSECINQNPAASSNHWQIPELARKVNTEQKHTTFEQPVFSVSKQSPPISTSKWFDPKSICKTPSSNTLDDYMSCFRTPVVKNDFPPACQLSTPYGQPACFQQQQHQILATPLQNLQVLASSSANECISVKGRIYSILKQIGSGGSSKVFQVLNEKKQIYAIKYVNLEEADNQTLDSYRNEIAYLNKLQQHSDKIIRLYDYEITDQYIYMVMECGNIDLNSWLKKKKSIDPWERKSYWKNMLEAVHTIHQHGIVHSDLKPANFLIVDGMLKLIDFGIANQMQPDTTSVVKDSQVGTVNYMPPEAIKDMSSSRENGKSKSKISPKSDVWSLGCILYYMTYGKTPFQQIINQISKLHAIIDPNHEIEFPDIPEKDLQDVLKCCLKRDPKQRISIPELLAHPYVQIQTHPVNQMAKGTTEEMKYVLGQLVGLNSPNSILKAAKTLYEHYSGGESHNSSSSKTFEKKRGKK

[15] = tested on: T6, Receptor-type tyrosine-protein kinase FLT3 (Homo sapiens), P36888 [D835Y]; details: at 1 µM
T6 sequence (whole entry): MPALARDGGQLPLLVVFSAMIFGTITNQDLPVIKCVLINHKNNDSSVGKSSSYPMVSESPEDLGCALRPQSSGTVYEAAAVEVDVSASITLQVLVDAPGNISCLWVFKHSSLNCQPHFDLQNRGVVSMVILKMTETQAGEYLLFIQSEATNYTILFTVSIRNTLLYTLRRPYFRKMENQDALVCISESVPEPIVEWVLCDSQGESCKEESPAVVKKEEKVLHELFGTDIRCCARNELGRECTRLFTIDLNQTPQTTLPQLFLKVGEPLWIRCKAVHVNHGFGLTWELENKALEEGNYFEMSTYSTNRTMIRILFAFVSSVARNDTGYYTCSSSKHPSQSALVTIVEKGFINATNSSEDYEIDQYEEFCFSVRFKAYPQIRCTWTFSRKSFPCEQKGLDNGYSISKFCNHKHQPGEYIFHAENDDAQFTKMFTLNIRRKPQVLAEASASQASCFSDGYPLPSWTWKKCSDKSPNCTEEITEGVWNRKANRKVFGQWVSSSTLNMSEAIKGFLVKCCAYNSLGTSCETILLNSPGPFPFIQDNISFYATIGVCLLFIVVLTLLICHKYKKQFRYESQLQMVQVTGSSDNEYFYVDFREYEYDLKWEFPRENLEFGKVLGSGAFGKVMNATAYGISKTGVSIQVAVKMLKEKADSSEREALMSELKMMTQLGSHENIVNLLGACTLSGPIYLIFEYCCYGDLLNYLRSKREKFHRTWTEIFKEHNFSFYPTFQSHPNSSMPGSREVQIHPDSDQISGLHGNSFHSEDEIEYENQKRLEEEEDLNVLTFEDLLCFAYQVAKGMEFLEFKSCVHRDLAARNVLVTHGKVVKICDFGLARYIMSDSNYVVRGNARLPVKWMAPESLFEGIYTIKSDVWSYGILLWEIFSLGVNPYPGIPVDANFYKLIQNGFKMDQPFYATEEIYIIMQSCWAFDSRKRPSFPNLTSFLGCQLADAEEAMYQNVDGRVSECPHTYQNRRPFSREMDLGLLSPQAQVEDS

[16] = target: Vascular endothelial growth factor receptor 3 (Homo sapiens) (UniProt P35916); details: at 0.1 µM
[17] = target: Vascular endothelial growth factor receptor 3 (Homo sapiens) (UniProt P35916); details: at 1 µM
[18] = target: Macrophage colony-stimulating factor 1 receptor (Homo sapiens) (UniProt P07333); details: at 0.1 µM
[19] = target: Macrophage colony-stimulating factor 1 receptor (Homo sapiens) (UniProt P07333); details: at 1 µM
[20] = target: Tyrosine-protein kinase Fyn (Homo sapiens) (UniProt P06241); details: at 0.1 µM
Tyrosine-protein kinase Fyn (Homo sapiens), sequence (P06241 2-537 limits assumed): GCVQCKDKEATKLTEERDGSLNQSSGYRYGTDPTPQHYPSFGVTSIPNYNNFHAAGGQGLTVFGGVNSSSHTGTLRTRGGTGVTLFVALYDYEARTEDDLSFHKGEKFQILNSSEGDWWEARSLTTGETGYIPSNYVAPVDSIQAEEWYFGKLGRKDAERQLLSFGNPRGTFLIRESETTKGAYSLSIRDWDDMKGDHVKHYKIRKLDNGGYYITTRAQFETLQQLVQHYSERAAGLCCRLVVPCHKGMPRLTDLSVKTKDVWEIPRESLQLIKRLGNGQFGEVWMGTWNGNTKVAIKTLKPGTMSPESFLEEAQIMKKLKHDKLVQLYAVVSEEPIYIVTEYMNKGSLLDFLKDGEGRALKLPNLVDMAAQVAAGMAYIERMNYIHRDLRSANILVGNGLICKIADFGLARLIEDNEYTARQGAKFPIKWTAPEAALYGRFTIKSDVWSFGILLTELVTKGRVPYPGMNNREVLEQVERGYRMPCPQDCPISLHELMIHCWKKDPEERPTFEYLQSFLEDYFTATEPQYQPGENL

Macrophage colony-stimulating factor 1 receptor (Homo sapiens), sequence (P07333 whole entry): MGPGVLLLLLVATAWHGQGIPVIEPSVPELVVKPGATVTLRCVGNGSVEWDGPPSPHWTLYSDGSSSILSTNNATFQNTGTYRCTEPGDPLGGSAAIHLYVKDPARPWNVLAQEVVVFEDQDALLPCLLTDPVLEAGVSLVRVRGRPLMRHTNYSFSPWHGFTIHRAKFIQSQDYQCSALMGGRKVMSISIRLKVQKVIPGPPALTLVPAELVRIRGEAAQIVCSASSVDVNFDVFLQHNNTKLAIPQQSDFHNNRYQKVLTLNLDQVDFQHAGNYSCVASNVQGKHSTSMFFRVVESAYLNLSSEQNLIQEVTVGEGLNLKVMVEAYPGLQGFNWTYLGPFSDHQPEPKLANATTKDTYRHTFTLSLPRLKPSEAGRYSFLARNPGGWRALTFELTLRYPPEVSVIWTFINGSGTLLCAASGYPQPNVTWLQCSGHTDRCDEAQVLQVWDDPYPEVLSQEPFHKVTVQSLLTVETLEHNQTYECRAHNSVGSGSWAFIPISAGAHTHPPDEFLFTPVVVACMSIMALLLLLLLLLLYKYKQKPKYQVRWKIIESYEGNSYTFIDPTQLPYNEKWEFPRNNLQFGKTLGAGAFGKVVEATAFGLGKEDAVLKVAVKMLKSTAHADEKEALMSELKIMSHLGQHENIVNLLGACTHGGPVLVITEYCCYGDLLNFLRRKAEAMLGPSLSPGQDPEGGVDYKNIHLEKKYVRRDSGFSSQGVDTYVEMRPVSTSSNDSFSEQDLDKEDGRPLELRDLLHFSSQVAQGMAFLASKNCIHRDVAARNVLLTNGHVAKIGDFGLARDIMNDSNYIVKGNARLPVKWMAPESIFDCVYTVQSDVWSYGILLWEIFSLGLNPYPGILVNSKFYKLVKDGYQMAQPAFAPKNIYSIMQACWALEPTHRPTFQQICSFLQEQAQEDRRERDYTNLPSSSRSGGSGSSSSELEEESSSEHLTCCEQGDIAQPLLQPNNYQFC
Serine/threonine-protein kinase PLK1 (Homo sapiens), sequence (P53350 whole entry): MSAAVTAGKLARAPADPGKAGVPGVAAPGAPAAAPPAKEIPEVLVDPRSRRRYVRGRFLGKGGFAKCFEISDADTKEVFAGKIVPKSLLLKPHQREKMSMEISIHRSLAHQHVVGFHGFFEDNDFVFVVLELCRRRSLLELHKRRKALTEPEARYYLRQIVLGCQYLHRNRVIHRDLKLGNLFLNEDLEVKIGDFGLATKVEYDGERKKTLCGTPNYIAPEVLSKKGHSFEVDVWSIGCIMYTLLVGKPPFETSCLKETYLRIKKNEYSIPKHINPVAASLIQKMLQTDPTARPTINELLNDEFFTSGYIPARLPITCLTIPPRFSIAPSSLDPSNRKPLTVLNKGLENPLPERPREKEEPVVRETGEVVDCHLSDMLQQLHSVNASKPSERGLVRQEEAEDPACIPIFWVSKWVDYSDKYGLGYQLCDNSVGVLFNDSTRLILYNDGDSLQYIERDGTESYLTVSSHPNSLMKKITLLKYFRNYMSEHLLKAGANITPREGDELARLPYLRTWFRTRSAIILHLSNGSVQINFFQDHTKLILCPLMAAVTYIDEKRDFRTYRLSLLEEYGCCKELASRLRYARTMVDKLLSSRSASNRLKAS
Serine/threonine-protein kinase Nek7 (Homo sapiens), sequence (Q8TDX7 whole entry, looked up): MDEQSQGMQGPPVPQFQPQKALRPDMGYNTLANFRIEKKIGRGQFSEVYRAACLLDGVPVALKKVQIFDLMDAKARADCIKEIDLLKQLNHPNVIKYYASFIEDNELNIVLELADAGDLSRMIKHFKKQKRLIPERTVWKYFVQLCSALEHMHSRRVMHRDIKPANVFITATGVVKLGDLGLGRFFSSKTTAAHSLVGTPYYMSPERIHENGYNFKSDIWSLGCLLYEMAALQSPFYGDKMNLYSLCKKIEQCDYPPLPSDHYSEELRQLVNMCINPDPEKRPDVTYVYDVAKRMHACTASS
Serine/threonine-protein kinase Nek6 (Homo sapiens), sequence (Q9HC98 whole entry): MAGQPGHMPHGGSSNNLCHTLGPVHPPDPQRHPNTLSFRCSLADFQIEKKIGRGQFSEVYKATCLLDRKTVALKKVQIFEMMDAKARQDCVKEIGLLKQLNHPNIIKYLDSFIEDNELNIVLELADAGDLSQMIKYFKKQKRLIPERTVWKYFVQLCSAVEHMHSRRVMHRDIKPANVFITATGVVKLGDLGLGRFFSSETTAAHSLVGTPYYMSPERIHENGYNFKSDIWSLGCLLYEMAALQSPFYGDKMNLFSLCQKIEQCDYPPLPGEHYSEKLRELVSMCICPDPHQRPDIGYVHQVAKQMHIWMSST
Vascular endothelial growth factor receptor 3 (Homo sapiens), sequence (P35916 whole entry): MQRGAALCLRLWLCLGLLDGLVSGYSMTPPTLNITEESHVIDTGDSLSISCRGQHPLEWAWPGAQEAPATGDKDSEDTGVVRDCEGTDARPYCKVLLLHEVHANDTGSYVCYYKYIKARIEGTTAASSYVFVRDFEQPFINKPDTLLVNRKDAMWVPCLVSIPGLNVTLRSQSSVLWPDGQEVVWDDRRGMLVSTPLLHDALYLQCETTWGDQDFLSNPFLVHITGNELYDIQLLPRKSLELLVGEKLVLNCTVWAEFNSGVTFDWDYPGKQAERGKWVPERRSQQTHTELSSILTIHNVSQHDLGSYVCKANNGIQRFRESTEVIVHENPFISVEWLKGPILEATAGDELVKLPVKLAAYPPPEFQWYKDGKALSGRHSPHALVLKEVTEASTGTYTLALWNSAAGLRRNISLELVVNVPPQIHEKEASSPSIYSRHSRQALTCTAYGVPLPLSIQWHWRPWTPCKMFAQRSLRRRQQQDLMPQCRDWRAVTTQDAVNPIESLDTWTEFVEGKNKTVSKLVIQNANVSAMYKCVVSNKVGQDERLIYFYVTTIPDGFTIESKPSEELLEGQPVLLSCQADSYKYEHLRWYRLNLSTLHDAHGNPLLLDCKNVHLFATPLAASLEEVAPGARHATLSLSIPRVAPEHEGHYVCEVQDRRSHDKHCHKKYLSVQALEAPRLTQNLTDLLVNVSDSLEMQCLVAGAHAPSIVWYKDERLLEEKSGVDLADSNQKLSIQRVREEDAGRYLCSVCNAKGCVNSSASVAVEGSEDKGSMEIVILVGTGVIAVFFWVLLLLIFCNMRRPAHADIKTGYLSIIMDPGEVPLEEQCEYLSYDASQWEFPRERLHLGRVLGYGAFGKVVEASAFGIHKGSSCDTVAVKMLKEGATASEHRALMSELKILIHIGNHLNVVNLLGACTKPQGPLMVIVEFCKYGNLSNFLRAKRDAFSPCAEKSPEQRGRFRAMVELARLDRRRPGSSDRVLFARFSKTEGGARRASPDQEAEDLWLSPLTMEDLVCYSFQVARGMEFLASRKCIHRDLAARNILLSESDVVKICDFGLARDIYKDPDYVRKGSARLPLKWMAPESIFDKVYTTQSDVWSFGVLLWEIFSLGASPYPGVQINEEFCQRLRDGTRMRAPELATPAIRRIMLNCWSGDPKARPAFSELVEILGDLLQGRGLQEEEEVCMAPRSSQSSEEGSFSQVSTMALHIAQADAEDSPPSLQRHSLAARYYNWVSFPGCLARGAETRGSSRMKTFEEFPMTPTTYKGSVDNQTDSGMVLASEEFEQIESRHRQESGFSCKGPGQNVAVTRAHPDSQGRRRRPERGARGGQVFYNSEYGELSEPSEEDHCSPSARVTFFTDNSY

SMILES	inhibition [1]	inhibition [2]	inhibition [3]	inhibition [4]	inhibition [5]	inhibition [6]	inhibition [7]	inhibition [8]	inhibition [9]	inhibition [10]	inhibition [11]	inhibition [12]	inhibition [13]	inhibition [14]	inhibition [15]	inhibition [16]	inhibition [17]	inhibition [18]	inhibition [19]	inhibition [20]
CCn1c(-c2nonc2N)nc2ccccc21	1.58%	2.18%	2.6%	3.43%	4.15%	5.78%	0.38%	2.9%	4.22%	0.97%	0.94%	6.53%	2.85%	3.51%	-3.67%	5.92%	5.29%	0.61%	2.71%	0.86%
CCn1cc(-c2ccnc3[nH]ccc23)c(-c2cccc(NC(=O)Nc3ccc(OCc4ccccc4)cc3)c2)n1	3.46%	1.35%	0.82%	0.4%	-1.01%	-0.55%	-0.07%	-1.04%	-5.21%	3.07%	1.16%	-0.45%	-0.98%	7.9%	0.68%	-0.45%	-0.67%	-7.9%	0.27%	0.67%
N#Cc1c(NC(=O)c2ccc(F)cc2)sc2c1CCCC2	3.72%	9.69%	3.09%	2.18%	1.31%	2.27%	2.25%	2.7%	2.46%	3.12%	0.67%	4.32%	2.6%	4.36%	2.85%	0.08%	-0.81%	0.56%	-0.85%	-0.49%
O=S(=O)(CCNCc1ccc(-c2ccc3ncnc(Nc4ccc(OCc5cccc(F)c5)c(Cl)c4)c3c2)o1)c1ccccc1	7.29%	3.48%	5.88%	5.1%	7.03%	4.21%	2.74%	3.88%	5.26%	4.93%	4.64%	6%	5.8%	7.34%	-1.66%	4.59%	7.11%	2.22%	8.85%	2.58%
